We go through ten compounds from paper PMC5540273 (PLoS ONE, 2017).

Some test systems named below: MAP3K3; MAP3K4; MAP4K2; MAP4K3; MAP4K4; MAP4K5; MAPKAPK2; MAPKAPK5; MARK1; MARK2; MARK3; MARK4; MAST1; MELK.
Settings in all cases: concentration: 1 μM, replicates: in singlicate; n = 1
For the next assay, the system named is T1, MEK1.
T1 construct: gene MAP2K1

The test system of the next assay is T2, MEK2.
T2 construct: gene MAP2K2

The test system of the next assay is T3, MEK3.
T3 construct: gene MAP2K3

The next assay deals with T4, MEK4.
T4 construct: gene MAP2K4

In the next assay the test system is T5, MEK5.
T5 construct: gene MAP2K5

In another assay the test system is T6, MEK6.
T6 construct: gene MAP2K6
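Further: KINOMEscan kinase panel screen.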

On to `COc1ccc(Nc2nccc(N3CCC(NC(=O)c4cccc(NC(C)=O)c4)C3)n2)cc1` (centres unmarked) [GSK1379732], for which the “%Inh” value in the assay with MAP3K3, in the assay with MAP3K4, with MAP4K2, with MAP4K3, in the assay with MAP4K4 and in the assay with MAP4K5 was 0% throughout. The “%Inh” value is recorded as 0% with MAPKAPK2; 0% with MAPKAPK5; 0% with MARK1; 0% in the assay on MARK2; 3% with MARK3; 0% with MARK4. Further, the “%Inh” value with MAST1 worked out at 42%; in the assay with MEK1 it was 0%; in the assay with MEK2, 0%; in the assay with MEK3 it was 0%; in the assay on MEK4, 18%; in the assay with MEK5, 19%. Besides, the “%Inh” value with MEK6 and in the assay with MELK was 0% in each case.

On to `Clc1cccc(-c2nc(Nc3ccncc3)c3ccccc3n2)c1` [GW873004], for which the “%Inh” value turned out to be 20% in the assay on MAP3K3; 23% in the assay with MAP3K4; 0% with MAP4K2; 0% in the assay on MAP4K3; 17% in the assay on MAP4K4; 3% with MAP4K5. Also, the “%Inh” value is recorded as 0% in the assay with MAPKAPK2; 0% with MAPKAPK5; 0% in the assay on MARK1; 0% in the assay with MARK2; 32% in the assay on MARK3; 23% with MARK4. Moreover, the “%Inh” value in the assay with MAST1 came out at 53%; in the assay on MEK1, 10%; in the assay with MEK2, 21%; in the assay on MEK3 it was 0%; in the assay on MEK4, 0%; in the assay on MEK5, 14%. Also, the “%Inh” value with MEK6 was 0%; in the assay with MELK, 31%.

With `Nc1nc(-c2cccnc2)c(-c2ccnc3ccccc23)s1` [GW684083], the “%Inh” value turned out to be 0% in the assay on MAP3K3; 0% with MAP3K4; 0% with MAP4K2; 0% in the assay with MAP4K3; 16% with MAP4K4; 0% in the assay with MAP4K5. In addition, the “%Inh” value with MAPKAPK2 came out at 14%; with MAPKAPK5, 0%; with MARK1, 0%; with MARK2, 0%; in the assay with MARK3 it was 0%; in the assay with MARK4 it was 0%. In addition, the “%Inh” value in the assay with MAST1 amounted to 22%; in the assay with MEK1, 0%; in the assay on MEK2, 0%; with MEK3 it was 0%; with MEK4, 1%; in the assay with MEK5 it was 70%. Besides, the “%Inh” value in the assay with MEK6 turned out to be 0%; in the assay on MELK, 6%.

For the compound `FC(F)(F)c1ccc(-c2cc(-c3c[nH]nc3-c3ccccn3)ccn2)cc1` [GW599550], the “%Inh” value came to 0% in the assay on MAP3K3; 0% in the assay on MAP3K4; 0% in the assay on MAP4K2; 0% with MAP4K3; 60% in the assay with MAP4K4; 8% with MAP4K5. In addition, the “%Inh” value was found to be 28% with MAPKAPK2; 0% in the assay with MAPKAPK5; 0% with MARK1; 0% with MARK2; 0% with MARK3; 2% in the assay with MARK4. For the same compound, the “%Inh” value worked out at 0% in the assay with MAST1; 5% with MEK1; 0% with MEK2; 0% with MEK3; 18% with MEK4; 8% with MEK5. In addition, the “%Inh” value in the assay on MEK6 and in the assay on MELK was 0% each time.

For the compound `COc1ccc(-c2oc3ncnc(N)c3c2-c2ccc(OC)cc2)cc1` [SB-589132], the “%Inh” value in the assay on MAP3K3, in the assay with MAP3K4, in the assay with MAP4K2, with MAP4K3, in the assay on MAP4K4 and in the assay with MAP4K5 was 0% each time. Besides, the “%Inh” value in the assay on MAPKAPK2 came to 19%; in the assay on MAPKAPK5 it was 0%; in the assay on MARK1, 0%; with MARK2, 0%; in the assay with MARK3, 2%; with MARK4 it was 0%. The “%Inh” value with MAST1 was 53%; in the assay with MEK1 it was 0%; in the assay with MEK2, 0%; in the assay on MEK3 it was 0%; in the assay with MEK4 it was 0%; with MEK5, 88%. The “%Inh” value is listed as 0% in the assay with MEK6 and 8% in the assay with MELK.

Take `O=c1cc(N2CCOCC2)nc2n(Cc3cccc(Cl)c3)ccn12` [GSK2296823]: the “%Inh” value amounted to 0% with MAP3K3; 4% with MAP3K4; 0% in the assay with MAP4K2; 7% with MAP4K3; 0% in the assay with MAP4K4; 0% in the assay with MAP4K5. In addition, the “%Inh” value in the assay with MAPKAPK2 turned out to be 40%; with MAPKAPK5, 0%; with MARK1, 0%; in the assay with MARK2 it was 81%; with MARK3, 0%; with MARK4 it was 5%. Further, the “%Inh” value in the assay with MAST1 worked out at 0%; in the assay on MEK1, 8%; with MEK2, 0%; in the assay with MEK3, 0%; in the assay with MEK4, 4%; in the assay on MEK5, 13%. The “%Inh” value with MEK6 and in the assay with MELK was 0% each time.

For the compound `Oc1ccc2ncnc(Nc3ccc(OCc4ccccc4)cc3)c2c1` [GI262866], the “%Inh” value stood at 0% with MAP3K3; 2% in the assay on MAP3K4; 0% in the assay on MAP4K2; 11% in the assay with MAP4K3; 4% in the assay with MAP4K4; 0% in the assay with MAP4K5. Besides, the “%Inh” value in the assay with MAPKAPK2 was 16%; with MAPKAPK5, 0%; in the assay with MARK1 it was 0%; with MARK2 it was 0%; in the assay with MARK3, 22%; with MARK4 it was 0%. For the same compound, the “%Inh” value in the assay on MAST1 is on record as 0%; in the assay with MEK1, 18%; in the assay with MEK2 it was 2%; in the assay on MEK3, 0%; in the assay on MEK4 it was 11%; in the assay on MEK5 it was 99.1%. In addition, the “%Inh” value in the assay on MEK6 and in the assay on MELK was 0% throughout.

On to `CCc1nc(-c2cccc(N(C)S(=O)(=O)c3ccccc3)c2)c(-c2ccnc(Nc3ccc(N4CCN(C(C)=O)CC4)nc3)n2)s1` [GSK1645895], for which the “%Inh” value amounted to 0% with MAP3K3; 18% in the assay with MAP3K4; 0% in the assay with MAP4K2; 0% in the assay on MAP4K3; 0% in the assay on MAP4K4; 17% in the assay on MAP4K5. For the same compound, the “%Inh” value in the assay with MAPKAPK2 is given as 0%; with MAPKAPK5 it was 0%; with MARK1, 0%; in the assay with MARK2, 4%; in the assay with MARK3, 0%; in the assay on MARK4 it was 0%. The “%Inh” value in the assay on MAST1 is 0%; with MEK1 it was 0%; in the assay with MEK2 it was 3%; in the assay on MEK3 it was 3%; in the assay with MEK4, 0%; in the assay with MEK5 it was 99.9%. Also, the “%Inh” value in the assay on MEK6 was found to be 24%; in the assay with MELK, 0%.

For the compound `Cc1ccc(NC(=O)c2cccc(C#N)c2)cc1-c1ccc(C(=O)Nc2ccncc2)cc1` [GSK1398463], the “%Inh” value with MAP3K3 is 0%; with MAP3K4, 35%; in the assay on MAP4K2 it was 0%; in the assay on MAP4K3, 11%; in the assay on MAP4K4, 4%; with MAP4K5 it was 0%. Also, the “%Inh” value in the assay on MAPKAPK2 turned out to be 24%; in the assay on MAPKAPK5, 0%; in the assay on MARK1 it was 0%; with MARK2 it was 0%; in the assay on MARK3, 0%; with MARK4 it was 0%. In addition, the “%Inh” value in the assay with MAST1 stood at 17%; in the assay with MEK1, 0%; in the assay with MEK2, 10%; with MEK3 it was 0%; with MEK4, 0%; in the assay on MEK5, 4%. Moreover, the “%Inh” value with MEK6 is 31%; in the assay with MELK, 0%.

As to `Clc1cc(Nc2ncnc3cc[nH]c23)ccc1OCc1ccccn1`, the “%Inh” value with MAP3K3 is 27%; in the assay on MAP3K4, 10%; with MAP4K2, 0%; with MAP4K3, 0%; in the assay with MAP4K4, 4%; with MAP4K5, 6%. The “%Inh” value was found to be 5% with MAPKAPK2; 0% in the assay on MAPKAPK5; 13% with MARK1; 0% with MARK2; 5% in the assay on MARK3; 4% in the assay with MARK4. Besides, the “%Inh” value is listed as 45% in the assay with MAST1; 17% in the assay with MEK1; 23% with MEK2; 19% in the assay with MEK3; 11% in the assay with MEK4; 76% with MEK5. Besides, the results for the “%Inh” value with MEK6 and in the assay with MELK were 17% and 0%, respectively.
